Marburg entry inh: inhibitors of Marburg virus binding or cell entry. Marburg virus pseudotyped entry inhibition, cell reporter. Potency, µM (titrated, usually from 37.8 µM), for the others: top-dose activity change, negative = inhibition, actives largely listed as inhibitors. 300,000 tested, 1.8% active; calls by dose curve; tested in HEK293 cells; note: potency is the fitted concentration of half-maximal effect
HCMV antiviral: human cytomegalovirus inhibition; HFF cells, HCMV-luciferase reporter, 72 h; stronger effect = lower value; 410,000 tested, 4.5% active; AID 1259415; activity change, negative = inhibition, % at 57.5 µM; in the data active = activity change below about -60%; inconclusive = no clear call, values can overlap the other calls; inactive = above about -39%
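Human foreskin fibroblasts infected with luciferase-reporter HCMV at MOI 1 PFU/cell, compounds at two doses. Luciferase measured 72 h post infection; normalized to buffer-only basal and Salinomycin (10uM) controls.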
Pf growth 96h: P. falciparum growth inhibition at 96 hours; Potency, µM (top dose mostly 28.7 µM), for the others: at the top dose activity change, negative = inhibition, hits mostly inhibitors; 320,000 tested, 6.9% active; P. falciparum luciferase reporter growth, 96 h; AID 504834; note: potency is the fitted concentration of half-maximal effect
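P. falciparum expressing integrated firefly luciferase grown in erythrocytes (2% hematocrit, 0.05% parasitemia final) with compounds for 96 hours at 37 C, 5% CO2. Growth inhibition read as loss of luminescence after adding luciferase detection reagent.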
Lassa entry inh: inhibitors of Lassa virus binding or cell entry; Lassa virus pseudotype entry inhibition, cell reporter; Potency, µM (doses to about 37.9 µM), for inactives: top-dose activity change, negative = inhibition, hits mostly inhibitors; 300,000 tested, 1.2% active; calls by dose curve; tested in HEK293 cells; note: potency is the fitted concentration of half-maximal effect; nearly all actives have a fitted effect of over 50% in size
Pf growth 48h: P. falciparum growth inhibition at 48 hours (one generation). P. falciparum luciferase growth in erythrocytes, 48 h. AID 504832. 310,000 tested, 5.9% active. Potency, µM (highest dose often 28.7 µM), inactives show at the top dose activity change, negative = inhibition, usual class: inhibitors; note: potency is the fitted concentration of half-maximal effect
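A one-generation exposure of luciferase-tagged malaria parasites in RPMI 1640/Albumax erythrocyte culture, 37 C and 5% CO2. Inhibition is inferred from decreased luminescence after adding detection reagent.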
HCV inh: blocks hepatitis C virus; Huh7.5.1 HCVcc-Cre infection, luciferase reporter, 44 h; Potency, µM (series often up to 41.8 µM), inactives show at the highest dose activity change, negative = inhibition, actives largely listed as inhibitors; 340,000 tested, 3.4% active; AID 651820; note: potency is the fitted concentration of half-maximal effect
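A cell-based infection assay in which seeded cells (1,000 per well) receive test compound after 4 h, are inoculated with HCVcc-Cre at approximately 0.5 moi, and are incubated 44 h before luminescence detection.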
Starred values were filed as active, the others as inactive; ? = inconclusive; . = not tested or not shown; ! = not active in a repeat; [ ] = dose if it differs, or a comment. Most compounds without a hit are left out; they make up all but 14% or so of the library. Unless noted, calls come from the whole dose curve; as a rule, active = well fitted inhibition curve with a large enough effect; inconclusive = small, poorly fitted or top-dose-only effect, or another doubt; inactive = no such curve, though single readings can be large or run the other way. % is set by controls: 0 for no effect and ±100 for the full control effect.

SMILES	Marburg entry inh	HCMV antiviral	Pf growth 96h	Lassa entry inh	Pf growth 48h	HCV inh
CCOC(=O)Cn1c(=O)oc2cc(S(=O)(=O)N3CCCc4ccccc43)ccc21	0%	?	-10%	.	.	6%
CCOc1cc(C(=S)N2CCCCC2)ccc1OCC(=O)NCc1ccccc1	?	-33	3.7µM*	-12%	.	?
O=C(NCc1ccco1)c1ccc2c(c1)N(Cc1ccc(Cl)cc1)C(=O)c1ccccc1S2	.	-37	.	-27%[46.1 µM]	.	.
COc1ccc(OC)c(NC(=O)CN2C(=O)CC(C)Sc3ccccc32)c1 (configuration not stated)	1%[46.1 µM]	39	.	.	.	.
C#CC(=O)N(c1ccc(OC)c(OC)c1)C(C(=O)NC1CCCC1)c1cccs1 (configuration not stated)	3.5µM*	-99*	-9%	7.9µM*	-12%	0.32µM*
COc1ccc(S(=O)(=O)c2c(C)c(NS(=O)(=O)c3ccccc3)cc(C)c2O)cc1	-5%[46.1 µM]	-63*!	?	12%	3%	4%
CN(Cc1ccc(F)cc1)C(=O)c1cc(COc2ccc(-n3cncn3)cc2)on1	-14%	?	0%	?	4%	.
COc1cccc(C2C=C(c3ccc(Br)s3)Nc3ncnn32)c1OC (configuration not stated)	-10%	.	2.3µM*	-14%	?	-26%
C/C(CC(=O)Nc1ccc(C)c(Cl)c1)=N\NC(=O)C1CCCCC1	-1%	-22	28%	-5%	38%	?
NC(N)=NCC(O)CN(c1ccccc1)c1ccccc1 (configuration not stated)	17%[46.1 µM]	-38	1.5µM*	28%[46.1 µM]	1.2µM*	6%
CCN(CC)C(=O)CSC1=C(C#N)[C@H](c2ccco2)C(C(=O)OCCOC)=C(C)N1	9%	.	.	.	.	.
Cc1ccccc1C(=O)c1cccn1CC(=O)NCc1cccc(Cl)c1	16%[46.1 µM]	-3	7%	0%[46.1 µM]	13%	-13%
CCOC(=O)C1OC1(c1ccccc1)c1ccccc1 (configuration not stated)	1%	-22	.	8%	.	0%
COC(=O)c1sc(N)c(C(=O)OC)c1CSc1nnnn1C	20%	40	9.3µM*	8%	10µM*	-3%
Cc1noc(NS(=O)(=O)c2ccc(NC(=O)/C=C/c3ccc(C(C)C)cc3)cc2)c1C	0%[46.1 µM]	5	10µM*	?	33%	-6%
CCCCN(CCCC)S(=O)(=O)c1ccc(NC(=O)c2ccc([N+](=O)[O-])cc2Cl)cc1	?	-78*	1%	?	?	?
COc1cccc(-n2c(SCC(N)=O)nnc2-c2c[nH]c3ccccc23)c1	.	-3	12µM*	.	.	5%
COc1ccc(S(=O)(=O)N2CCN(c3ccccc3OC)CC2)cc1OC	2%	-10	?	-15%	-7%	16%
Cc1ccc(NC(=O)CN(C)C(=O)c2cccc(-n3cccc3)c2)cc1	-24%	-7	7%	8%	31%	-26%
Cc1nc2ccccc2c(=O)n1/N=C/c1ccc([N+](=O)[O-])o1	.	.	5.9µM*	.	13µM*	.
CCOC(=O)c1[nH]c(Cc2[nH]c(C(=O)OCC)c(C)c2CCC(=O)OC)c(CCC(=O)OC)c1C	0%	-23	89%	?	1.7µM*	?
O=C(CSc1nnc(NC(=O)C2CC2)s1)Nc1ccccc1C(F)(F)F	?	3	176%	-2%	-3%	-13%
CCC(C)(C)NC(=O)C(c1ccc(OC)cc1)N(Cc1ccc(OC)cc1)C(=O)CCC(=O)Nc1cc(C)on1 (configuration not stated)	-3%[46.1 µM]	6	3%	-16%	?	11%
CC1CC(C)CN(CC(=O)NC(c2ccccc2)c2ccccc2)C1 (configuration not stated)	?	?	5%	?	12µM*	-6%
COc1ccc(Cn2ccc3nc(C)c(C(=O)NCc4cccc(OC)c4)cc3c2=O)cc1	.	-25	.	-21%[46.1 µM]	.	.
SMILES	Marburg entry inh	HCMV antiviral	Pf growth 96h	Lassa entry inh	Pf growth 48h	HCV inh
CC(=O)c1c(C)[nH]c(C(=O)OCC(=O)NCCCc2ccccc2)c1C	.	-13	9.3µM*	.	?	?
COc1ccc(NC(=O)c2cc([N+](=O)[O-])ccc2O)cc1	.	-102*	?	.	-38%	?
COc1cc2ncnc(NCc3ccc(Cl)cc3)c2cc1OC	.	-78*	-12%	.	?	-18%
Cc1cc(Nc2ccc(Cl)cc2)nc(NCc2ccccc2)n1	?	-31	0.52µM*	?	0.93µM*	?
Cc1cccn2cc(-c3ccc4c(c3)NC(=O)CO4)nc12	0%	3	92%	?	83%	-19%
COc1ccc(-c2[nH]nc3c2C(c2ccccc2OC(=O)N2CCOCC2)C(C#N)=C(N)O3)cc1 (configuration not stated)	1%	-33	30%	-2%	?	11%
